# Rv3671c inh = Rv3671c (M. tuberculosis) protease inhibition; P9WHR9; inhibition, % at 5.96 µM; 0.048% of 320,000 active; AID 2606; in the data active means inhibition above about 38%;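 further: extracellular domain of Rv3671c used as enzyme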
# Mtb FBA inh = inhibits M. tuberculosis FBA enzyme; P9WQA3; 2.3% of 360,000 active; AID 588726; inhibition, % at 1 µM; purified M. tuberculosis FBA, fluorescence read-out; in the data active means inhibition above about 27%
# Mtb betalactam = beta-lactam sensitization of Mtb H37Rv. M. tuberculosis H37Rv growth with meropenem, percent inhibition. inhibition, % at 25 µM. 0.27% of 330,000 active; call rule not given here;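 further: growth measured after seven days incubation then overnight dye step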
# Mtb UGM inh = blocks M. tuberculosis UGM enzyme. purified UGM, fluorescence polarization probe displacement. inhibition, % at 10 µM. 0.06% of 320,000 active; in the data active means inhibition above about 10%, passing the limit was not always enough; inconclusive means no clear call, values can overlap the other calls
# Target sequence (P9WIQ1 whole entry, looked up): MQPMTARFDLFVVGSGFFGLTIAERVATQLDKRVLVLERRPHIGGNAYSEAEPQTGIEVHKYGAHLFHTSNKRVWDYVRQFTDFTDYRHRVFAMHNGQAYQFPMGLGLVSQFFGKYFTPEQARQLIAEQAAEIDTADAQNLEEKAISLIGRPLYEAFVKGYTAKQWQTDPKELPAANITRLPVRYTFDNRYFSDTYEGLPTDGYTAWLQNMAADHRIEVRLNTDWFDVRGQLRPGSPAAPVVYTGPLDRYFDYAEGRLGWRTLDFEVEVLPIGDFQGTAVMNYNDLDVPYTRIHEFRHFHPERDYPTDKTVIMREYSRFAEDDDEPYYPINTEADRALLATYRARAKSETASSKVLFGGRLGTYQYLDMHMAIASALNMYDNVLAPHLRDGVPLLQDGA
# GDH-TPI counter = GDH-TPI coupled enzyme inhibition counter-screen; GDH-TPI coupled enzyme counterscreen, NADH absorbance; 1.2% of 360,000 active; inhibition, % at 4.8 µM; in the data active means inhibition above about 30%
# Numbers stand for hits; – = inactive; ? = inconclusive; · = not tested or not shown; + = active, no number. This is a sample that favours compounds with a hit; in the whole collection about 3.5% have one here.
SMILES,Rv3671c inh,Mtb FBA inh,Mtb betalactam,Mtb UGM inh,GDH-TPI counter
COC(=O)c1cnn(-c2ccc(F)cc2F)c1/C=N/NC(N)=S,–,–,–,–,36.0
CCOC(=O)CSc1ccc2ccccc2n1,–,–,–,–,–
O=C(N/N=C/c1cn(CCOc2ccccc2)c2ccccc12)c1ccncc1,–,–,–,–,–
Clc1ccc(CNc2ccccn2)cc1,–,–,–,–,–
Cc1c(C)c2c(OCC(=O)N3CCC(C(N)=O)CC3)cc3c(c2oc1=O)CCC(C)(C)O3,–,+,–,–,–
Cc1c(CC(=O)NCC(=O)NCC(=O)N[C@@H](Cc2ccccc2)C(=O)O)c(=O)oc2c(C)c(O)ccc12,·,+,·,·,–
Cc1nn(C)cc1CN1CCCC(C(=O)c2ccc(-c3ccccc3)c(F)c2)C1 (stereo not drawn),–,–,–,–,–
CN(C)CCCN1C(=O)c2cc3ccccc3cc2C1=O,–,–,–,–,–
Cc1ccc(/C=N\Nc2nc3ccc(Cl)cc3[nH]2)o1,–,–,–,–,44.8
Cc1ccc(-c2cn3cccnc3n2)cc1NC(=O)c1ccc(Br)o1,–,+,–,–,41
O=C(Nc1ccc(/C=C/c2nc3ccccc3o2)cc1)c1ccc(F)cc1,–,–,–,–,33
CN(C)c1ccc(C=Nc2ccccc2)cc1,–,–,–,–,46
COc1ccc2cc(-c3cc(C(=O)O)c4ccccc4n3)ccc2c1,–,–,–,–,36
COc1ccc(-c2oc3cccnc3c2C#CCO)cc1,–,+,–,–,31.9
O=c1nc(N/N=C/c2ccccn2)cn[nH]1,–,–,–,–,–
Cc1ccc(-n2nc3c(=O)n(CC(=O)NC(C)CCc4ccccc4)nc(C)c3c2C)cc1 (stereo not drawn),–,–,–,–,–
CNC(=O)C(=O)NCCC1CCCCN1S(=O)(=O)c1cccs1 (stereo not drawn),–,–,–,–,–
COc1cc(/C=N/NC(=O)c2cc(C3CC3)[nH]n2)ccc1O,–,–,–,–,44
Cc1ncnc(N)c1CCCNc1ccccc1,·,–,·,·,–
COc1ccc(NC(=O)C2(S(=O)(=O)c3ccc(C)cc3)CC2)cc1,–,–,–,–,–
O=C(O)/C=C/C(=O)c1ccc2c(c1)CCc1ccccc1-2,–,–,–,–,32
Cc1ccccc1C(=O)Nc1ccc2c(c1)nc(CCNC(=O)c1ccco1)n2C,–,–,–,–,–
O=[N+]([O-])c1ccc2sc(SCc3nc4ccccn4c3Br)nc2c1,–,·,–,–,·
COc1ccc(/C=N/Nc2ccccn2)cc1OC,–,–,–,–,33.0
CCCCc1cc(=O)oc2c3c(cc(OCC(=O)N4CCC[C@H]4C(=O)O)c12)OC(C)(C)CC3,–,+,–,–,–
SMILES,Rv3671c inh,Mtb FBA inh,Mtb betalactam,Mtb UGM inh,GDH-TPI counter
CCN(CC)c1ccc(Nc2cc3n(c(=O)n2)CCc2cc(OC)c(OC)cc2-3)cc1,–,–,–,–,37.5
COc1ccc(/C=N/NC(=O)CSCc2ccc([N+](=O)[O-])cc2)cc1OC,–,–,–,–,40.7
COc1ccc(/C=N/NC(=O)c2ccc(NS(=O)(=O)c3cccs3)cc2)cc1,–,–,–,–,50.9
C=CCC1S/C(=N/N=C/c2cccs2)NC1=O (stereo not drawn),–,–,–,–,53.5
CCNc1nc2nc3ccc(C)cn3c(=O)c2cc1C(=O)NCC1CCCO1 (stereo not drawn),–,+,–,–,–
COCCN1C=C(C(=O)OC)C(c2cc(Br)c(OC)c(OC)c2)C(C(=O)OC)=C1,–,+,–,–,–
O=C1NCCn2ccc(=O)cc21,–,–,–,–,–
O=C(NC1CC1)c1ccc(-c2cnc3cccnn23)cc1,·,+,·,·,–
COc1cc(C=C2NC(=O)NC2=O)ccc1O,·,–,·,·,35
CC(C)NC(=O)NC(=O)CSc1nnc(COc2ccccc2F)n1C(C)C1CC2CCC1C2 (stereo not drawn),–,–,–,·,–
Cc1c2c(nc3c(C(=O)NC4CCCC4)cnn13)CCCC2,–,–,·,–,–
CCn1cc(C(=O)N[C@H](C(=O)NCCCn2ccnc2)C(C)C)c(=O)c2cc3c(cc21)OCO3,–,–,–,–,–
O=C(Cc1cc(=O)oc2cc(O)ccc12)NC(Cc1ccc(Cl)cc1)C(=O)O (stereo not drawn),–,+,–,–,–
CC1(C)C=C(c2ccc(C=O)s2)CC(C)(C)N1C=O,–,–,–,–,31.8
COc1cccc(-c2cc(C(=O)N3CCN(S(=O)(=O)c4ccc(Br)cc4)CC3)[nH]n2)c1,–,–,–,–,–
COc1ccc(C(=O)N=C2SC3CS(=O)(=O)CC3N2Cc2ccc(F)cc2)cc1 (stereo not drawn),–,–,–,–,–
Cc1ccc(/C=N/Nc2cn[nH]c(=O)n2)o1,–,–,–,–,32.6
COC(=O)CSC1=C(C#N)C(=O)NC(c2ccccc2)S1 (stereo not drawn),–,–,–,–,40.9
O=C(NCc1ccc(F)cc1)c1cnccn1,–,–,–,–,–
CC1CN(C(=O)c2cc3c(=O)n4ccccc4nc3s2)CC(C)O1 (stereo not drawn),–,196,–,–,34
c1ccc(CSC2=NNC(c3ccccn3)S2)cc1 (stereo not drawn),–,–,–,–,–
Cc1noc(/C=C/N(C)C)c1S(=O)(=O)N1CCCC(C(=O)NC(C)c2ccccc2)C1 (stereo not drawn),–,–,?,–,37.2
COC(=O)c1cnn(-c2ccccc2)c1/C=N/NC(=S)Nc1ccccc1,–,–,–,–,–
S=c1[nH]ncn1/N=C/c1ccccc1,–,–,–,–,–
O=C(N/N=C/C(Br)=C/c1ccccc1)C(O)c1ccccc1 (stereo not drawn),–,–,–,–,43
SMILES,Rv3671c inh,Mtb FBA inh,Mtb betalactam,Mtb UGM inh,GDH-TPI counter
COCC1CCN(C(=O)c2ccc3oc(C(C)C)nc3c2)C1 (stereo not drawn),·,–,·,·,–
Cc1ccc(S(=O)(=O)Nc2ccc(-c3nc4ccc(C)cc4s3)cc2)cc1,–,183.4,–,–,–
COc1ccc(-c2cc(C(F)F)n3ncc(C(=O)Nc4cc(C)on4)c3n2)cc1,–,–,–,–,–
COc1ccc(N=c2cc(-c3ccc(O)cc3)oc3ccccc23)cc1,–,–,–,–,–
CCC(C)N(CC(=O)Nc1cccc(C)c1C)C(=O)CCl (stereo not drawn),–,–,–,–,–
COc1ccc(SC[C@H](Cc2ccccc2)N2CC[C@@H](C(C)(C)C)CCC2=O)cc1,–,–,–,–,–
COc1cc(/C=N/Nc2nc(N3CCCC3)nc(N3CCCC3)n2)ccc1O,–,–,·,–,35.4
Fc1ccccc1-c1ccc(/C=N/Nc2nc3ccccc3[nH]2)o1,–,–,–,–,–
O=C(O)C1(Nc2ccc([N+](=O)[O-])cc2[N+](=O)[O-])CCCC1,·,–,·,·,–
CCCCn1nnnc1NCc1ccc(N2CCCC2)cc1,–,–,–,–,–
O=C(N[C@@H](Cc1ccccc1)C(=O)N1CCN(S(=O)(=O)c2ccc(F)cc2)CC1)c1ccco1,·,–,·,·,–
COc1ccc(-n2c(/C=C/c3ccc(O)cc3)nc3ccccc3c2=O)cc1,–,–,–,–,57

# Bioassay records deposited in PubChem BioAssay by several laboratories.
